Reference: ChEMBL document CHEMBL1961873, “Compounds: GSK PKIS; Assays: Nanosyn kinase panel” (2012)

Experiments:
[1] = biological target: Serine/threonine-protein kinase PAK 6 (Homo sapiens) (UniProt Q9NQU5); details: at 1 µM;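 note: values are mean percent inhibition of PAK6 kinase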
[2] = test system: Tyrosine-protein kinase ABL1 (Homo sapiens), P00519 [E255K]; details: at 0.1 µM
[3] = test system: Tyrosine-protein kinase ABL1 (Homo sapiens), P00519 [E255K]; details: at 1 µM
[4] = test system: Tyrosine-protein kinase ABL1 (Homo sapiens), P00519 [H396P]; details: at 0.1 µM
[5] = test system: Tyrosine-protein kinase ABL1 (Homo sapiens), P00519 [H396P]; details: at 1 µM
[6] = test system: Tyrosine-protein kinase ABL1 (Homo sapiens), P00519 [M351T]; details: at 0.1 µM
[7] = test system: Tyrosine-protein kinase ABL1 (Homo sapiens), P00519 [M351T]; details: at 1 µM
[8] = test system: Tyrosine-protein kinase ABL1 (Homo sapiens), P00519 [Q252H]; details: at 0.1 µM
[9] = test system: Tyrosine-protein kinase ABL1 (Homo sapiens), P00519 [Q252H]; details: at 1 µM
[10] = test system: Tyrosine-protein kinase ABL1 (Homo sapiens), P00519 [T315I]; details: at 0.1 µM
[11] = test system: Tyrosine-protein kinase ABL1 (Homo sapiens), P00519 [T315I]; details: at 1 µM
[12] = test system: Tyrosine-protein kinase ABL1 (Homo sapiens), P00519 [Y253F]; details: at 0.1 µM
[13] = test system: Tyrosine-protein kinase ABL1 (Homo sapiens), P00519 [Y253F]; details: at 1 µM
[14] = biological target: Tyrosine-protein kinase ABL1 (Homo sapiens) (UniProt P00519); details: at 0.1 µM
[15] = biological target: Tyrosine-protein kinase ABL1 (Homo sapiens) (UniProt P00519); details: at 1 µM
[16] = biological target: ALK tyrosine kinase receptor (Homo sapiens) (UniProt Q9UM73); details: at 0.1 µM
Chain of ALK tyrosine kinase receptor (Homo sapiens) (Q9UM73 19-1620 limits assumed): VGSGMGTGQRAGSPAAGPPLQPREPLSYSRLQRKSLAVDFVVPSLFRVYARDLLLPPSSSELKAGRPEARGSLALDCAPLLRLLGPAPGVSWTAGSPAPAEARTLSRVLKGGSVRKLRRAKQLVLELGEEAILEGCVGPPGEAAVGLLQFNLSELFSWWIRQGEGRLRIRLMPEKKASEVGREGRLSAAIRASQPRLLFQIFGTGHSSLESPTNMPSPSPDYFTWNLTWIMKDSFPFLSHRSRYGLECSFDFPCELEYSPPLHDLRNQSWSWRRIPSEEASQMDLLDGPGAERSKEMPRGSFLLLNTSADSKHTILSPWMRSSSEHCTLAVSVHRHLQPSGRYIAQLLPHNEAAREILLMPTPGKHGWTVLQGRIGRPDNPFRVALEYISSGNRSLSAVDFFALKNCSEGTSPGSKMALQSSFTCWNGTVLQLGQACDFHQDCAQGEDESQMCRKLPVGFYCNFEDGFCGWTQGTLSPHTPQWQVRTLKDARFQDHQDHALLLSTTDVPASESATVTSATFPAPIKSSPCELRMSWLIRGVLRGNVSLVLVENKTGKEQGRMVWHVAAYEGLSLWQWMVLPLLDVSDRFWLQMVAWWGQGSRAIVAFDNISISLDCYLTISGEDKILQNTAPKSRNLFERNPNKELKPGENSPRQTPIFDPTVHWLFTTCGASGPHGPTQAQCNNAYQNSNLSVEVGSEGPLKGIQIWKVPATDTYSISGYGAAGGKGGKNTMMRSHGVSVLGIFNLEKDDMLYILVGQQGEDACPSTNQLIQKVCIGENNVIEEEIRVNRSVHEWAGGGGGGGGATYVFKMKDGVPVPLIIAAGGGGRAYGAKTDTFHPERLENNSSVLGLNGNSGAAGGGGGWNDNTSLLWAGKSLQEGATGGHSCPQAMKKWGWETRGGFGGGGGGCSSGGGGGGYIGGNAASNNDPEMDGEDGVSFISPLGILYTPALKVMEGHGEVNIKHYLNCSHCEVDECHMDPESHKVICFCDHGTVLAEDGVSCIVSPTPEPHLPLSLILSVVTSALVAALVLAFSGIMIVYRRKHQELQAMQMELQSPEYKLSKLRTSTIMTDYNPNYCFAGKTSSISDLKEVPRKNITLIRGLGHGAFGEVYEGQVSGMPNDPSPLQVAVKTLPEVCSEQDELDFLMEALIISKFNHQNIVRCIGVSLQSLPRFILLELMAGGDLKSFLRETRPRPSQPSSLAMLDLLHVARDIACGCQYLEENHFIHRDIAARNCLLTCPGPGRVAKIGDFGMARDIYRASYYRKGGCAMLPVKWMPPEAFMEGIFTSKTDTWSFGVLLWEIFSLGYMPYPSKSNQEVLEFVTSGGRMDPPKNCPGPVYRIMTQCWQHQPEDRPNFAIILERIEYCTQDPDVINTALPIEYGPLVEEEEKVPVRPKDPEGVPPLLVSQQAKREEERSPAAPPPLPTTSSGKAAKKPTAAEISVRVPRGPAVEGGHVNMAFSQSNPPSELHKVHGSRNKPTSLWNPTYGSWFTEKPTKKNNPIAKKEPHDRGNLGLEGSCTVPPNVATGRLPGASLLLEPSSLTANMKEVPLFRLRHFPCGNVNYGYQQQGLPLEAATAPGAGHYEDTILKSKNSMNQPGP

[17] = biological target: ALK tyrosine kinase receptor (Homo sapiens) (UniProt Q9UM73); details: at 1 µM
[18] = biological target: Tyrosine-protein kinase ABL2 (Homo sapiens) (UniProt P42684); details: at 0.1 µM
Chain of Tyrosine-protein kinase ABL2 (Homo sapiens) (P42684 whole entry): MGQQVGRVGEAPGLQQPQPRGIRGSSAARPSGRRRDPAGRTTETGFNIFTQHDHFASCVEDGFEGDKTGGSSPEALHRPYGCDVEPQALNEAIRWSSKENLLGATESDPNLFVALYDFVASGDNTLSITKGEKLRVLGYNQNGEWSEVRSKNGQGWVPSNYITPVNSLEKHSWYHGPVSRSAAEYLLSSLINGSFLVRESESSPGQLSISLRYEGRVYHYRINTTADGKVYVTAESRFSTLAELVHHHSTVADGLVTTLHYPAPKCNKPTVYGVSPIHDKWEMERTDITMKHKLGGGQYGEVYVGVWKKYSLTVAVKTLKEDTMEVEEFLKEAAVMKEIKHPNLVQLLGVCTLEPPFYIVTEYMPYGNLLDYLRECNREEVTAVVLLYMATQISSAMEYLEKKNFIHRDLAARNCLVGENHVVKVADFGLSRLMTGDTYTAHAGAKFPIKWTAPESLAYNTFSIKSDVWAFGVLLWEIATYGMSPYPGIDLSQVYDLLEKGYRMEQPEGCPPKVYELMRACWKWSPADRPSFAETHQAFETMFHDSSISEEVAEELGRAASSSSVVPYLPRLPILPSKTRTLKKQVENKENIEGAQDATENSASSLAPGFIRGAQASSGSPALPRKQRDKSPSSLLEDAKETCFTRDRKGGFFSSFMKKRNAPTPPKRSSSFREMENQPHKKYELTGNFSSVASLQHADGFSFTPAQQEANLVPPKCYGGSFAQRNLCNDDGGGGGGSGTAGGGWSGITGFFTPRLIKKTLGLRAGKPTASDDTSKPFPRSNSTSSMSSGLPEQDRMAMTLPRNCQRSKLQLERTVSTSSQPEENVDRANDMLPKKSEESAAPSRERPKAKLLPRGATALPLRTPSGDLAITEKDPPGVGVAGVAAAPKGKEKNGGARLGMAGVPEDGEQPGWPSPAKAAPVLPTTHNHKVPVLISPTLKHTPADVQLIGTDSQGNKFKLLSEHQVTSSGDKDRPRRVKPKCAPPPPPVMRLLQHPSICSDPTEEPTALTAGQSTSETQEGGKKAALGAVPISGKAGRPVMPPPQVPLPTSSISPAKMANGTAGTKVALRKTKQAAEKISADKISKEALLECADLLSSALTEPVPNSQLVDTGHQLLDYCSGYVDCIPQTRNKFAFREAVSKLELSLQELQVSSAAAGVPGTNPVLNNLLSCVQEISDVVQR

[19] = biological target: Tyrosine-protein kinase ABL2 (Homo sapiens) (UniProt P42684); details: at 1 µM
[20] = biological target: Tyrosine-protein kinase receptor UFO (Homo sapiens) (UniProt P30530); details: at 0.1 µM;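 note: values are mean percent inhibition of AXL from the GSK PKIS screen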
Chain of Tyrosine-protein kinase receptor UFO (Homo sapiens) (P30530 whole entry): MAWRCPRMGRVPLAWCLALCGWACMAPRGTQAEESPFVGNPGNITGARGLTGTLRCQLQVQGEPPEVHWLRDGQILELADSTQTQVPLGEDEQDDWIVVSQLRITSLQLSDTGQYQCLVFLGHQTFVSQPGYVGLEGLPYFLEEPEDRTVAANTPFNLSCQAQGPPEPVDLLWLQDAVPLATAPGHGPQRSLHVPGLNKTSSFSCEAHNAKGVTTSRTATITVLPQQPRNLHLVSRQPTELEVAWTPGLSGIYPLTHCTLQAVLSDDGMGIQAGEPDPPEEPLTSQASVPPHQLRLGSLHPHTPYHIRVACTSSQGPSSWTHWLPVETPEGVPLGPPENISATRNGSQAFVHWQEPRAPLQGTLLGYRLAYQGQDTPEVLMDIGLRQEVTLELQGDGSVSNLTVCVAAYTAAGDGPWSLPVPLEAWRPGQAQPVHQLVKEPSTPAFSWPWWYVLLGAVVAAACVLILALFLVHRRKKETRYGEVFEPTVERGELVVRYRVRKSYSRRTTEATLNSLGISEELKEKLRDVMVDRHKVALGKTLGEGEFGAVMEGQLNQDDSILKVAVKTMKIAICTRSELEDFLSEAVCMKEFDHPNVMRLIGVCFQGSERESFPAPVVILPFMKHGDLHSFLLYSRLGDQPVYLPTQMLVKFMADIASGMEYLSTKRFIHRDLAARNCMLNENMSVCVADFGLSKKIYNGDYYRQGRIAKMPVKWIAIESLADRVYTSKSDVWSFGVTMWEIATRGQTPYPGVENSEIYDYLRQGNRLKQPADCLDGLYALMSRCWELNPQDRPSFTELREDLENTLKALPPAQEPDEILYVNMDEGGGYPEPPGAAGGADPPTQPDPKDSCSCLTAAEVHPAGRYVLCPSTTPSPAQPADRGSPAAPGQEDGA

Chain of Serine/threonine-protein kinase PAK 6 (Homo sapiens) (Q9NQU5 whole entry, looked up): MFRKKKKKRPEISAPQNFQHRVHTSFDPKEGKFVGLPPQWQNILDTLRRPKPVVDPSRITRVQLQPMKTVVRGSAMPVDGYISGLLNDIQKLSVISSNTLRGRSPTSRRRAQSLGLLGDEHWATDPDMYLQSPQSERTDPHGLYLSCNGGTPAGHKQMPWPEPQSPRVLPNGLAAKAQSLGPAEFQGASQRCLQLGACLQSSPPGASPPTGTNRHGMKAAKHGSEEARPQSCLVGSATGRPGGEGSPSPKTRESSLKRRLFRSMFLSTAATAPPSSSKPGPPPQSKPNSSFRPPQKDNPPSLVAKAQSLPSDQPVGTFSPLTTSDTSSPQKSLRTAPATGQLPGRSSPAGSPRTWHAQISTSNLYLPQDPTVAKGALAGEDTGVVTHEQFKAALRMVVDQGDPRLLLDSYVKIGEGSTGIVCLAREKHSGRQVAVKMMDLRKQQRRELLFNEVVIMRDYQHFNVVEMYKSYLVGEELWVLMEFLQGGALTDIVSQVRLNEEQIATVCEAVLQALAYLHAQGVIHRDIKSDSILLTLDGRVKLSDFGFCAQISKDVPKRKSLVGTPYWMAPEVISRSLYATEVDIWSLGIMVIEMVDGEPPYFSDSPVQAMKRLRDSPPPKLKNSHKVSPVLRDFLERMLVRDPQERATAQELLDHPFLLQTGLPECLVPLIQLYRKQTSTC

| SMILES | inhibition [1] [%] | inhibition [2] [%] | inhibition [3] [%] | inhibition [4] [%] | inhibition [5] [%] | inhibition [6] [%] | inhibition [7] [%] | inhibition [8] [%] | inhibition [9] [%] | inhibition [10] [%] | inhibition [11] [%] | inhibition [12] [%] | inhibition [13] [%] | inhibition [14] [%] | inhibition [15] [%] | inhibition [16] [%] | inhibition [17] [%] | inhibition [18] [%] | inhibition [19] [%] | inhibition [20] [%] |
| --- | --- | --- | --- | --- | --- | --- | --- | --- | --- | --- | --- | --- | --- | --- | --- | --- | --- | --- | --- | --- |
| Cc1ccc(NC(=O)CC2CC2)cc1-c1ccc(C(=O)NCC2CC2)cc1 | 1.56 | 4.24 | 5.26 | 6.77 | 3.96 | 4.32 | 3.09 | 6.39 | 4.54 | 2.14 | 2.68 | 5.1 | 5.33 | 6.36 | 8.53 | 1.68 | 3.58 | 8.79 | 7.68 | -3.14 |
| Cc1ccc2c(-c3ccnc(Nc4cccc(C(F)(F)F)c4)n3)c(-c3ccccc3)nn2n1 | -8.69 | 3.52 | 19.7 | 11.3 | 44.8 | 24.1 | 68.2 | 24.2 | 69.1 | 6.16 | 20.8 | 12.2 | 53.3 | 7.07 | 36.1 | 3.25 | 3.77 | -9.35 | 33.7 | -5.69 |
| Oc1cccc(-c2nc(-c3ccccc3)[nH]c2-c2ccncc2)c1 | 2.02 | 6.54 | 26.7 | 9.87 | 36.6 | 8.39 | 31.3 | 7.9 | 27 | 3.52 | 8.47 | 11.9 | 44.9 | 8.48 | 43.3 | 3.1 | 4.75 | 13.2 | 50.8 | -4.03 |
| CCn1c(-c2nonc2N)nc2c(C#CC(C)(C)O)nc(OCCNC)cc21 | 1.16 | 2.13 | 2.96 | 3.72 | 4.85 | 1.62 | 3.61 | 3.81 | 4.6 | 1.77 | 4.21 | 1.69 | 4.64 | 4.99 | 5.14 | 2.7 | 3.58 | 1.91 | 4.33 | -7.46 |
| COc1cc2ncnc(Nc3ccc(C)c(O)c3)c2cc1OC | 0.34 | 42.3 | 85.8 | 48.1 | 87.4 | 42.5 | 84.5 | 41.1 | 81.8 | 16.5 | 68.2 | 53.7 | 89.5 | 36.1 | 78.5 | 4.66 | 13.8 | 15.8 | 65.2 | -6.97 |
| CN(c1ccc(NC(=O)Nc2ccc(OC(F)(F)F)cc2)cc1)c1ccnc(Nc2cccc(S(N)(=O)=O)c2)n1 | -2 | 17.2 | 65.3 | 47.6 | 86.9 | 64.9 | 91.2 | 65.8 | 90.2 | 48.7 | 86.2 | 39.2 | 81.5 | 14.3 | 71 | 1.46 | 4.22 | 20.2 | 71.9 | -2.29 |
| COc1cc2ncnc(Nc3ccc4c(cnn4Cc4ccccc4)c3)c2cc1OC | -6 | 2.21 | 2.28 | 2.93 | 6.16 | 0.94 | 3.26 | 2.63 | 7.1 | 2.91 | 7.47 | 2.86 | 4.15 | 3.47 | 3.36 | 1.67 | 3.06 | 0.85 | 4.75 | -3.79 |
| COC(=O)c1cncc(/C=C/c2c(C)cc(O)cc2C)c1 | 7.57 | 6.85 | 38 | 13.3 | 60 | 15.9 | 66.3 | 15.9 | 64.1 | 4.16 | 5.95 | 13.9 | 60.9 | 11 | 62.9 | 2.92 | 4.4 | 12.5 | 57.4 | -3.94 |
| c1ccc(Nc2ncc(-c3ccccc3)o2)cc1 | -5.22 | 2.44 | 8.33 | 6.74 | 20.6 | 1.76 | 17.6 | 5.59 | 13.7 | -0.57 | 7.7 | 5.14 | 16.3 | 4.09 | 16.5 | 2.99 | 3.91 | 5.2 | 22.7 | -3.91 |
| CCn1c(-c2nonc2N)nc2ccc(F)cc21 | 0.67 | 2.57 | 4.59 | 4.55 | 4.61 | 2.2 | 2.4 | 4.86 | 3.17 | 3.34 | 5.94 | 2.99 | 6.49 | 3.48 | 3.51 | 5.2 | 5.27 | 3.97 | 6.07 | -7.61 |
| Nc1ccc(C#Cc2cncnc2Nc2ccc(OCc3cccc(F)c3)c(Cl)c2)cc1 | -1.86 | 2.88 | 3.39 | 2.21 | 2.72 | -1.21 | 0.91 | 2.9 | 2.24 | 1.6 | 1.84 | 1.89 | 2.12 | 3.72 | 4 | 3.7 | 3.34 | 3.43 | 4.12 | -4.2 |
| N#Cc1c(NC(=O)c2ccccc2F)sc2c1CCCC2 | 3.35 | -0.62 | 1.08 | 0.3 | -1.4 | 0.7 | 0.57 | -0.76 | -0.72 | -0.91 | 0.12 | -0.24 | 0.05 | 0.07 | 1.47 | -1.14 | 1.02 | -0.22 | 1.82 | 1.78 |
| CCS(=O)(=O)c1ccc(OC)c(Nc2nccc(N(C)c3ccc4c(C)n[nH]c4c3)n2)c1 | -6.63 | 50.5 | 88.7 | 61.1 | 90.5 | 54 | 88.3 | 57.7 | 89.6 | 3.83 | 15 | 66.4 | 92.3 | 58 | 78.5 | 4.29 | 12.4 | 42 | 73.9 | -6.66 |
| Cc1nc(-c2ccccc2)n2nc(NCCCN3CCOCC3)ncc12 | -7.1 | 0.22 | 2.36 | 2.5 | 4.26 | -1.13 | 0.73 | 3.04 | 3.3 | 2.3 | 7.48 | 1.75 | 3.67 | 5.87 | 5.41 | 2.79 | 4.11 | 2.85 | 4.35 | -1.08 |
| Cc1cc(-c2ccccn2)cc(C)c1/C=C/c1cncc(-c2nn[nH]n2)c1 | -5.17 | -0.88 | 3.22 | 3.18 | 8.77 | 0.81 | 5.63 | 3.34 | 9.01 | 0.21 | 1.41 | 0.95 | 5.04 | 7.78 | 13 | 3.44 | 5.05 | 5.89 | 20.2 | -5.03 |
| CCCN1CCCC(c2ccc(Nc3nc(Nc4cc(F)ccc4C(N)=O)c4cc[nH]c4n3)c(OC)c2)C1 (stereo not given) | -5.69 | 3.9 | 5.75 | 5.07 | 4.96 | 1.54 | 5.35 | 4.96 | 7.24 | 4.52 | 12.1 | 4.98 | 9.67 | 3.75 | 9.3 | 98.2 | 86.3 | 2.38 | 3.99 | 9.62 |
| CN1CCN(C(=O)c2ccc(NC(=O)Nc3ccc(N(C)c4ccnc(Nc5ccc(CS(C)(=O)=O)cc5)n4)cc3)cc2)CC1 | -8.2 | 3.11 | 29.9 | 18.1 | 67.8 | 24.1 | 72.6 | 21 | 69.6 | 17.6 | 61.5 | 8.21 | 48.1 | 9.79 | 43.9 | 1.71 | 10.3 | 21.9 | 56.5 | -3.75 |
| COc1ccc(-c2nn3ncccc3c2-c2ccnc(Nc3cccc(C(F)(F)F)c3)n2)cc1 | -2.65 | 1.06 | 3.04 | 3.97 | 7.02 | 2.28 | 27 | 2.67 | 17.5 | 2.45 | 5.9 | 1.53 | 5.56 | 5.5 | 4 | 3.3 | 5.15 | 2.28 | 6.55 | -4.48 |
| CN(C)C(=O)O[C@H]1CN[C@H](C#Cc2cc3ncnc(Nc4ccc(OCc5cccc(F)c5)c(Cl)c4)c3s2)C1 | 7.18 | 2 | 3.31 | 2.06 | -0.36 | 0.95 | 0.49 | 4.6 | 3.58 | 2.75 | 1.25 | 4.89 | 4.19 | 3.76 | 8.35 | 2.82 | 5.03 | 3.49 | 6.24 | -3.4 |
| NS(=O)(=O)c1cccc(-c2cc3ccncc3cc2OCc2ccccc2)c1 | -4 | 1.9 | 4.18 | 4.37 | 9.55 | 3.86 | 8.19 | 3.13 | 6.44 | 3.3 | 2.66 | 2.88 | 5.09 | 4.3 | 12.2 | 2.82 | 7.12 | 4.36 | 15.2 | -7.61 |
| CN(C)c1cc2c(Nc3ccc4c(cnn4Cc4ccccc4)c3)ncnc2cn1 | -3.27 | 1.1 | 1.85 | 0.57 | 0.96 | -0.53 | 1.01 | 0.79 | 3.55 | -1.13 | -1.27 | 1.19 | 3.05 | 2.46 | 5.43 | 2.86 | 4.13 | 1.06 | 8.48 | -6.03 |
